From the supplement of paper PMC4022240
± gives the standard deviation.

How the values were obtained:
Experiment in all cases: peptide microarray binding signal (635 nm), min-max normalized on array (fraction of array maximum); higher = stronger binding
Conditions in all cases: peptide region: H3 5-17
[1] = target: T1, HaloTag-ATRX ADD domain (163-292)
T1 chain: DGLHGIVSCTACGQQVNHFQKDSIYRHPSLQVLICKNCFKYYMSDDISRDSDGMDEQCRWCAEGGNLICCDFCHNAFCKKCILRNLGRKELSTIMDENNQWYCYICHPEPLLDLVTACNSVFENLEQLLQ
In short: (§1)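 Within each library, mean intensities of triplicate spots were min-max scaled to give the binding signal. The spots were histone 13-mer peptide–cellulose conjugates on nitrocellulose with a Cy3 tracer, blocked overnight at 4°C. They were then probed for 1 h at 4°C using biotin-labelled HaloTag reader fusions (10 nM to 1 μM) with streptavidin-Alexa Fluor 647 or rabbit histone antibodies (1:10,000 to 1:2,000) with anti-rabbit Alexa 647, and scanned at 635 nm for signal and 532 nm for misprints on an Axon GenePix 4000B.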

[2] = target: HaloTag-ING2 PHD (mouse Ing2 200-280)
In short: as §1

[3] = target: anti-H3K4me3 antibody ab8580
In short: as §1

[4] = target: anti-H3K9me3 antibody ab8898
In short: as §1

[5] = peptide modifications: H3R8me2s H3K9ac, binder concentration: 1:2,000 dilution
[6] = peptide modifications: H3R8me2s H3K9ac, binder concentration: 1:10,000 dilution
[7] = peptide modifications: H3R8me2s H3K9me1, binder concentration: 1:2,000 dilution
[8] = peptide modifications: H3R8me2s H3K9me1, binder concentration: 1:10,000 dilution
[9] = peptide modifications: H3R8me2s H3K9me2, binder concentration: 1:2,000 dilution
[10] = peptide modifications: H3R8me2s H3K9me2, binder concentration: 1:10,000 dilution
[11] = peptide modifications: H3R8me2s H3K9me3, binder concentration: 1:2,000 dilution
[12] = peptide modifications: H3R8me2s H3K9me3, binder concentration: 1:10,000 dilution
[13] = peptide modifications: H3R8me2s H3S10ph, binder concentration: 1:2,000 dilution
[14] = peptide modifications: H3R8me2s H3S10ph, binder concentration: 1:10,000 dilution
[15] = peptide modifications: H3R8me2s H3T11ph, binder concentration: 1:2,000 dilution
[16] = peptide modifications: H3R8me2s H3T11ph, binder concentration: 1:10,000 dilution
[17] = peptide modifications: H3R8me2s, binder concentration: 1:2,000 dilution
[18] = peptide modifications: H3R8me2s, binder concentration: 1:10,000 dilution
[19] = peptide modifications: H3S10ph H3K14ac, binder concentration: 1:2,000 dilution
[20] = peptide modifications: H3S10ph H3K14ac, binder concentration: 1:10,000 dilution
[21] = peptide modifications: H3S10ph H3K14me1, binder concentration: 1:2,000 dilution
[22] = peptide modifications: H3S10ph H3K14me1, binder concentration: 1:10,000 dilution
[23] = peptide modifications: H3S10ph H3K14me2, binder concentration: 1:2,000 dilution
[24] = peptide modifications: H3S10ph H3K14me2, binder concentration: 1:10,000 dilution

For QTARKSTGGKAPR [H3 5-17 Q T A Rme2s Kac S T G G K A P R], the “peptide microarray binding signal” value ([1]; peptide modifications: H3R8me2s H3K9ac, binder concentration: 50 nM) was 0.0102 ± 0.00014, the “peptide microarray binding signal” value ([1]; peptide modifications: H3R8me2s H3K9ac, binder concentration: 500 nM) was 0.0189 ± 0.00053 and the “peptide microarray binding signal” value ([2]; peptide modifications: H3R8me2s H3K9ac, binder concentration: 10 nM) was 0.0344 ± 0.0018. For the same binder, the “peptide microarray binding signal” value ([2]; peptide modifications: H3R8me2s H3K9ac, binder concentration: 100 nM) was 0.064 ± 0.0047, the “peptide microarray binding signal” value [3, 5] was 0.0111 ± 0.0022 and the “peptide microarray binding signal” value [3, 6] was 0.0146 ± 0.00068. The “peptide microarray binding signal” value [4, 5] was 0.011 ± 0.00081 and the “peptide microarray binding signal” value [4, 6] was 0.00899 ± 0.0016.

QTARKSTGGKAPR [H3 5-17 Q T A Rme2s Kme S T G G K A P R] was tested, and the “peptide microarray binding signal” value ([1]; peptide modifications: H3R8me2s H3K9me1, binder concentration: 50 nM) was 0.0141 ± 0.0025, the “peptide microarray binding signal” value ([1]; peptide modifications: H3R8me2s H3K9me1, binder concentration: 500 nM) was 0.0312 ± 0.016 and the “peptide microarray binding signal” value ([2]; peptide modifications: H3R8me2s H3K9me1, binder concentration: 10 nM) was 0.0334 ± 0.0012. For the same binder, the “peptide microarray binding signal” value ([2]; peptide modifications: H3R8me2s H3K9me1, binder concentration: 100 nM) was 0.0522 ± 0.0014, the “peptide microarray binding signal” value [3, 7] was 0.0185 ± 0.0025 and the “peptide microarray binding signal” value [3, 8] was 0.0237 ± 0.00078. The “peptide microarray binding signal” value [4, 7] was 0.0146 ± 0.0028 and the “peptide microarray binding signal” value [4, 8] was 0.0153 ± 0.0016.

For QTARKSTGGKAPR [H3 5-17 Q T A Rme2s Kme2 S T G G K A P R], the “peptide microarray binding signal” value ([1]; peptide modifications: H3R8me2s H3K9me2, binder concentration: 50 nM) was 0.00545 ± 0.0001, the “peptide microarray binding signal” value ([1]; peptide modifications: H3R8me2s H3K9me2, binder concentration: 500 nM) was 0.00886 ± 0.00071 and the “peptide microarray binding signal” value ([2]; peptide modifications: H3R8me2s H3K9me2, binder concentration: 10 nM) was 0.0168 ± 0.00063. The “peptide microarray binding signal” value ([2]; peptide modifications: H3R8me2s H3K9me2, binder concentration: 100 nM) was 0.0228 ± 0.0012, the “peptide microarray binding signal” value [3, 9] was 0.0112 ± 0.0011 and the “peptide microarray binding signal” value [3, 10] was 0.0122 ± 0.002. The “peptide microarray binding signal” value [4, 9] was 0.0214 ± 0.0029 and the “peptide microarray binding signal” value [4, 10] was 0.0131 ± 0.00022.

For QTARKSTGGKAPR [H3 5-17 Q T A Rme2s Kme3 S T G G K A P R], the “peptide microarray binding signal” value ([1]; peptide modifications: H3R8me2s H3K9me3, binder concentration: 50 nM) was 0.00251 ± 0.00011, the “peptide microarray binding signal” value ([1]; peptide modifications: H3R8me2s H3K9me3, binder concentration: 500 nM) was 0.00471 ± 9.5e-05 and the “peptide microarray binding signal” value ([2]; peptide modifications: H3R8me2s H3K9me3, binder concentration: 10 nM) was 0.00979 ± 0.00031. The “peptide microarray binding signal” value ([2]; peptide modifications: H3R8me2s H3K9me3, binder concentration: 100 nM) was 0.0103 ± 0.00024, the “peptide microarray binding signal” value [3, 11] was 0.0199 ± 0.0017 and the “peptide microarray binding signal” value [3, 12] was 0.0138 ± 0.0027. For the same binder, the “peptide microarray binding signal” value [4, 11] was 0.094 ± 0.0025 and the “peptide microarray binding signal” value [4, 12] was 0.0691 ± 0.0084.

QTARKSTGGKAPR [H3 5-17 Q T A Rme2s K Sph T G G K A P R] was tested, and the “peptide microarray binding signal” value ([1]; peptide modifications: H3R8me2s H3S10ph, binder concentration: 50 nM) was 0.00683 ± 0.0003, the “peptide microarray binding signal” value ([1]; peptide modifications: H3R8me2s H3S10ph, binder concentration: 500 nM) was 0.0161 ± 0.0014 and the “peptide microarray binding signal” value ([2]; peptide modifications: H3R8me2s H3S10ph, binder concentration: 10 nM) was 0.0274 ± 0.00033. The “peptide microarray binding signal” value ([2]; peptide modifications: H3R8me2s H3S10ph, binder concentration: 100 nM) was 0.0477 ± 0.0078, the “peptide microarray binding signal” value [3, 13] was 0.00423 ± 0.00039 and the “peptide microarray binding signal” value [3, 14] was 0.00548 ± 0.00014. For the same binder, the “peptide microarray binding signal” value [4, 13] was 0.00403 ± 0.0009 and the “peptide microarray binding signal” value [4, 14] was 0.00363 ± 0.00015.

For QTARKSTGGKAPR [H3 5-17 Q T A Rme2s K S Tph G G K A P R], the “peptide microarray binding signal” value ([1]; peptide modifications: H3R8me2s H3T11ph, binder concentration: 50 nM) was 0.00458 ± 6e-05, the “peptide microarray binding signal” value ([1]; peptide modifications: H3R8me2s H3T11ph, binder concentration: 500 nM) was 0.0138 ± 0.0057 and the “peptide microarray binding signal” value ([2]; peptide modifications: H3R8me2s H3T11ph, binder concentration: 10 nM) was 0.0277 ± 0.00076. For the same binder, the “peptide microarray binding signal” value ([2]; peptide modifications: H3R8me2s H3T11ph, binder concentration: 100 nM) was 0.0321 ± 0.004, the “peptide microarray binding signal” value [3, 15] was 0.0081 ± 0.0027 and the “peptide microarray binding signal” value [3, 16] was 0.00474 ± 0.00064. The “peptide microarray binding signal” value [4, 15] was 0.00136 ± 0.00012 and the “peptide microarray binding signal” value [4, 16] was 0.001441 ± 1.4e-05.

For QTARKSTGGKAPR [H3 5-17 Q T A Rme2s K S T G G K A P R], the “peptide microarray binding signal” value ([1]; peptide modifications: H3R8me2s, binder concentration: 50 nM) was 0.00245 ± 0.00023, the “peptide microarray binding signal” value ([1]; peptide modifications: H3R8me2s, binder concentration: 500 nM) was 0.00352 ± 0.00033 and the “peptide microarray binding signal” value ([2]; peptide modifications: H3R8me2s, binder concentration: 10 nM) was 0.00412 ± 0.00015. The “peptide microarray binding signal” value ([2]; peptide modifications: H3R8me2s, binder concentration: 100 nM) was 0.00184 ± 6.7e-05, the “peptide microarray binding signal” value [3, 17] was 0.0129 ± 0.0069 and the “peptide microarray binding signal” value [3, 18] was 0.0128 ± 0.0042. For the same binder, the “peptide microarray binding signal” value [4, 17] was 0.00237 ± 0.00021 and the “peptide microarray binding signal” value [4, 18] was 0.00415 ± 0.00028.

QTARKSTGGKAPR [H3 5-17 Q T A R K Sph T G G Kac A P R] was tested, and the “peptide microarray binding signal” value ([1]; peptide modifications: H3S10ph H3K14ac, binder concentration: 50 nM) was 0.0047 ± 0.00015, the “peptide microarray binding signal” value ([1]; peptide modifications: H3S10ph H3K14ac, binder concentration: 500 nM) was 0.0165 ± 0.0018 and the “peptide microarray binding signal” value ([2]; peptide modifications: H3S10ph H3K14ac, binder concentration: 10 nM) was 0.0122 ± 0.0017. The “peptide microarray binding signal” value ([2]; peptide modifications: H3S10ph H3K14ac, binder concentration: 100 nM) was 0.0326 ± 0.0032, the “peptide microarray binding signal” value [3, 19] was 0.00136 ± 0.00015 and the “peptide microarray binding signal” value [3, 20] was 0.0012 ± 3.2e-05. The “peptide microarray binding signal” value [4, 19] was 0.00435 ± 0.00042 and the “peptide microarray binding signal” value [4, 20] was 0.00213 ± 7.1e-05.

For QTARKSTGGKAPR [H3 5-17 Q T A R K Sph T G G Kme A P R], the “peptide microarray binding signal” value ([1]; peptide modifications: H3S10ph H3K14me1, binder concentration: 50 nM) was 0.00426 ± 0.0003, the “peptide microarray binding signal” value ([1]; peptide modifications: H3S10ph H3K14me1, binder concentration: 500 nM) was 0.007715 ± 7.2e-05 and the “peptide microarray binding signal” value ([2]; peptide modifications: H3S10ph H3K14me1, binder concentration: 10 nM) was 0.00424 ± 0.00075. For the same binder, the “peptide microarray binding signal” value ([2]; peptide modifications: H3S10ph H3K14me1, binder concentration: 100 nM) was 0.0102 ± 0.0023, the “peptide microarray binding signal” value [3, 21] was 0.000396 ± 7e-06 and the “peptide microarray binding signal” value [3, 22] was 0.000399. For the same binder, the “peptide microarray binding signal” value [4, 21] was 0.00077 ± 4.1e-05 and the “peptide microarray binding signal” value [4, 22] was 0.000404 ± 4.4e-06.

In the case of QTARKSTGGKAPR [H3 5-17 Q T A R K Sph T G G Kme2 A P R], the “peptide microarray binding signal” value ([1]; peptide modifications: H3S10ph H3K14me2, binder concentration: 50 nM) is reported as 0.0068 ± 0.00015, the “peptide microarray binding signal” value ([1]; peptide modifications: H3S10ph H3K14me2, binder concentration: 500 nM) is reported as 0.015 ± 0.00086 and the “peptide microarray binding signal” value ([2]; peptide modifications: H3S10ph H3K14me2, binder concentration: 10 nM) is reported as 0.00597 ± 0.00047. The “peptide microarray binding signal” value ([2]; peptide modifications: H3S10ph H3K14me2, binder concentration: 100 nM) was 0.0125 ± 0.0027, the “peptide microarray binding signal” value [3, 23] was 0.00874 ± 0.00064 and the “peptide microarray binding signal” value [3, 24] was 0.0077 ± 0.0015. The “peptide microarray binding signal” value [4, 23] was 0.00565 ± 0.00062 and the “peptide microarray binding signal” value [4, 24] was 0.00294 ± 0.00015.
